This passage reports inhibition results from PubChem BioAssay AID1445 (SRMLSC, 2008).

About 910 (0.41%) of roughly 220,000 compounds were called active. The entries come from a sample that favours actives as a whole. Potency and affinity values are given separately. A number with no mark means an inactive call.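 How the source made its calls: active means primary inhibition above the hit cutoff, then over 50% inhibition at one or more dose response concentrations (cut at about 23% in these data, passing the limit was not always enough); inconclusive means conflicting primary data, or primary hits not chosen for dose response; inactive means low primary inhibition, or under 50% at every dose.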

The term inhibition denotes the drop in the measured response relative to a control, in per cent.

The target of this test is Aminopeptidase N (Plasmodium falciparum (isolate 3D7)) (UniProt O96935). The test is described as follows: P. falciparum M1AAP inhibitors, biochemical, fluorogenic H-Leu-NHMec substrate, 1536-well (AID 1445).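 Further: plate controls were DMSO full reaction for no effect and no enzyme background for full effect.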 The following applies: recombinant M1AAP, H-Leu-NHMec fluorogenic kinetic assay; at 30 µM, hits give high values unless noted.
Sequence of Aminopeptidase N (Plasmodium falciparum (isolate 3D7)) (O96935 whole entry, looked up): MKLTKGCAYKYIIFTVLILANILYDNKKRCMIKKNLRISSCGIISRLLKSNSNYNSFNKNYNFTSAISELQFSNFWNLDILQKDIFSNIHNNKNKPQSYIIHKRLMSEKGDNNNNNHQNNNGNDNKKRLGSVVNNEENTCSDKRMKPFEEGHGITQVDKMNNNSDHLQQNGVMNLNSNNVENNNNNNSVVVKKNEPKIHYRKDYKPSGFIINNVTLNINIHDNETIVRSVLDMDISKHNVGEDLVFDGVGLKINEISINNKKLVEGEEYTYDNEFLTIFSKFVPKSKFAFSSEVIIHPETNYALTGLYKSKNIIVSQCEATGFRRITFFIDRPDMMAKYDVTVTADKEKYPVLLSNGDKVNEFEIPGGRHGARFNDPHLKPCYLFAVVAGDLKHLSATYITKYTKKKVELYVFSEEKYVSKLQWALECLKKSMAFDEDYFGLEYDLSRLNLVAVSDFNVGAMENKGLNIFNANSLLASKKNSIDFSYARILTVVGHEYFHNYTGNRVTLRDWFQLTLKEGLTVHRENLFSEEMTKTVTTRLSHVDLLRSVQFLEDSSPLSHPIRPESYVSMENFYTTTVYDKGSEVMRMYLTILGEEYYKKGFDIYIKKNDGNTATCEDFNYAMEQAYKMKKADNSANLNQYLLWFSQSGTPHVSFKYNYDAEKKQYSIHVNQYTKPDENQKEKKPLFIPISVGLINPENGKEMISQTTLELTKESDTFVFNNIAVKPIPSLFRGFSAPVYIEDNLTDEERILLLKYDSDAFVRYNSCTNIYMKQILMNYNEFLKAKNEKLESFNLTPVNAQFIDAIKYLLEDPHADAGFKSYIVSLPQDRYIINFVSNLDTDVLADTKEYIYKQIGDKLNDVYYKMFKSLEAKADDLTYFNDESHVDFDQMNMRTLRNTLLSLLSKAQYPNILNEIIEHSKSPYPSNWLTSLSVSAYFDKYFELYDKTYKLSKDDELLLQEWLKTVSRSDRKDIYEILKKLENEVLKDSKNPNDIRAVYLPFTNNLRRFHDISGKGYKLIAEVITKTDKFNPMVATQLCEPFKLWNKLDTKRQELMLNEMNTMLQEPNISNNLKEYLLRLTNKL
For the compound `O=C(CSc1ncn[nH]1)NN(c1ccccc1)c1ccccc1`, the inhibition was 0.8%.

As to `Cc1nc2cc(F)ccc2n1C1CCN(C(=O)c2c(F)cccc2F)CC1`, the inhibition is 5.28%.

Take `O=C(NCc1ccco1)c1ccc(Cl)c(S(=O)(=O)N2CCOCC2)c1`: the inhibition was 0.38%.

As to `Clc1ccc(-c2nn3cnnc3s2)c(Cl)c1`, the inhibition is 0.7%.

Regarding `CCc1ccc(NC(=O)CSc2nc3n[nH]c(C)c3c(=N)n2-c2cccc(OC)c2)cc1`, the inhibition is 3.02%.

As to `CCS(=O)(=O)Nc1ccc(-c2nc3cccnc3s2)cc1`, the inhibition was 11.6%.

For `O=C(Cc1cccs1)NCc1ccccc1`, the inhibition is 3.77%.

Take `O=C(NCCc1nc2ccccc2[nH]1)c1ccco1`: the inhibition is -3.58%.

On to `O=C(CN1CCC(NC(=O)c2ccc(Br)cc2)CC1)NCc1cccs1`, for which the inhibition was 17.5%.

In the case of `CNc1oc(/C=C/c2ccccc2)nc1C#N`, the inhibition was 3.76%.

As for `COc1ccc(N2CSC3=C(C#N)C(c4cccs4)CC(=O)N3C2)cc1` (stereo unspecified), the inhibition is 31.7%.

`Cc1c(N=Cc2nc3ccccc3n2C)c(=O)n(-c2ccccc2)n1C`: the inhibition was 27.3% (active).

`CCn1c(C(=O)N2CCC(C(=O)NCc3ccc4c(c3)OCO4)CC2)cc2sccc21`: the inhibition was 31.3% (active).

As for `CCC(C)(C(=O)NC1CCCCC1)N(CC1CCCO1)C(=O)CNC(=O)c1ccccc1` (stereo unspecified), the inhibition is 4.25%.

With `Fc1ccc(NC(=S)NC23CN4CN(CN(C4)C2)C3)cc1`, the inhibition is 6.25%.

Take `CCOC(=O)c1c(C)oc2ccc(OC(=O)N3CCOCC3)cc12`: the inhibition is 3.42%.

For `Cc1oc2c(CN3CCCC3)c(O)ccc2c(=O)c1-c1ccc(Br)cc1`, the inhibition is 17.5%.

In the case of `COCC(=O)N(Cc1cc2cc(OC)ccc2[nH]c1=O)c1ccccc1`, the inhibition is 7%.

For the compound `CCc1nnc(NC(=O)c2ccc3ccccc3n2)s1`, the inhibition was 18.2%.

As to `Cc1ccc(S(=O)(=O)N2CCCCC2)cc1NC(=O)CSc1nnc(N)s1`, the inhibition is 11.9%.

In the case of `CC(C)CC(NC(=O)OC(C)(C)C)C(=O)NCc1ccccc1` (stereo unspecified), the inhibition is -0.35%.

With `COc1cccc(CNc2cnc3ccccc3c2)c1O`, the inhibition was 2.44%.

Regarding `NC(=O)Cn1nc(C(F)(F)F)c2c1CCCC2`, the inhibition was 10.1%.

`CSC(=NC#N)N1CCN(c2ccc([N+](=O)[O-])cc2)CC1`: the inhibition was 8.93%.

As for `COc1ccccc1/C=N/NC(=O)c1sc(C)nc1C`, the inhibition was 5.02%.

As to `O=C(O)CCCN1C(=O)/C(=C/C=C/c2ccco2)SC1=S`, the inhibition is 7.29%.
